“And” between values parts separate entries of the source, which are not always exact repeats. Identical values can stand only once. Results filed as inconclusive are left out. Entries that show only a call come without a potency. Some compounds were tested as several samples or in several runs, with calls that do not always agree. The source made the active and inactive calls. Calls come from the whole dose curve; as a rule, active = well fitted curve in the direction sought with a large enough effect in the repeat runs; inconclusive = weak or mixed curves; inactive = no such curve, though single readings can be large; an effect the other way counts as inactive or inconclusive.

This passage reports max activation and Potency results from PubChem BioAssay (Tox21).

Sequence of Cytochrome P450 2D6 (Homo sapiens) (P10635 whole entry, looked up): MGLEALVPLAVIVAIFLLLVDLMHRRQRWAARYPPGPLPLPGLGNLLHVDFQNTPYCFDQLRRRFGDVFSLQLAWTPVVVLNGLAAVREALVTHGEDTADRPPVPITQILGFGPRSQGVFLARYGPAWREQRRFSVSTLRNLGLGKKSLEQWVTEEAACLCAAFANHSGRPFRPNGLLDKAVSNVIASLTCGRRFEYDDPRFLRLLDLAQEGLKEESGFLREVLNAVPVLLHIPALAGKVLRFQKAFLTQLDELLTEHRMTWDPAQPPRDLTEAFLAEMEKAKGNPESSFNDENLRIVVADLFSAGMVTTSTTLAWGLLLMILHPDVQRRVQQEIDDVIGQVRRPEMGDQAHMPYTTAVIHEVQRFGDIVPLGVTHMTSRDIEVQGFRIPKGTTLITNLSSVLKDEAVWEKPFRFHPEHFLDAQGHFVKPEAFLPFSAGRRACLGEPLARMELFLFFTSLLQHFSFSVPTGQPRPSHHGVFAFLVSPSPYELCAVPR
Sequence of Nuclear receptor subfamily 1 group I member 2 (Rattus norvegicus) (Q9R1A7 whole entry, looked up): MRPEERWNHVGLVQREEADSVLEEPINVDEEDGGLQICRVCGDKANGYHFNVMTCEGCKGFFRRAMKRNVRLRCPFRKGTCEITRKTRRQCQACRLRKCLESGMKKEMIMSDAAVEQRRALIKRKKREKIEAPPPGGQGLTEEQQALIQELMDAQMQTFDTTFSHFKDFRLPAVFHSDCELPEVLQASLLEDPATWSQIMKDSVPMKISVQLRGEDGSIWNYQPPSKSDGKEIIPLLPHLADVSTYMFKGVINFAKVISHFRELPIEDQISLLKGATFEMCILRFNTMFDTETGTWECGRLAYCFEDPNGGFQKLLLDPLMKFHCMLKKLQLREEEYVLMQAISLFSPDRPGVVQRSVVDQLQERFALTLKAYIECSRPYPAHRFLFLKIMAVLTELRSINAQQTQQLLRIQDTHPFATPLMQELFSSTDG

The target of the first assay is Nuclear receptor subfamily 1 group I member 2 (Rattus norvegicus) (UniProt Q9R1A7). Briefly: Rat pregnane X receptor (rPXR) activation by small molecules, qHTS assay (AID 1346983). Note: nearly all actives have a fitted effect of over 20% in size. Note: potency is the fitted concentration of half-maximal effect. To be noted: rPXR luciferase reporter cells, One-Glo luminescence, 24 h; max activation: stronger effect = higher value. An outline of the steps:
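Luminescent readout (One-Glo luciferase, 30 min room temperature) followed 24 hr compound treatment at 37 C of rPXR cells plated 2,000 per well and preincubated 5hr; qHTS format with compounds delivered in DMSO.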
`CNC[C@H](O)c1ccc(O)c(O)c1`: the max activation was 1.67% (inactive).
In the case of `FC(F)(F)C(Cl)Br` (configuration not stated), the max activation was -0.375% (inactive).
Still for that read-out and setting: in the case of `CCCCCCCC/C=C\CCCCCCCC(=O)O` it was -0.693% (inactive).
As to `CC1(C)O[C@@H]2C[C@H]3[C@@H]4C[C@H](F)C5=CC(=O)C=C[C@]5(C)[C@@]4(F)[C@@H](O)C[C@]3(C)[C@]2(C(=O)CO)O1`, the Potency is 11.2 µM (active).
As to `CCC(Cc1c(I)cc(I)c(N)c1I)C(=O)O` (configuration not stated), the max activation is -1.5% (inactive).
As to `C[C@]12C=CC(=O)C=C1CC[C@H]1[C@@H]3C[C@@H](O)[C@](O)(C(=O)CO)[C@@]3(C)C[C@H](O)[C@@]12F`, the max activation was -5.29% (inactive).
As for `C/C=C/C(=O)N(CC)c1ccccc1C`, the max activation was -1.94% (inactive).
Take `NC[C@H](O)c1ccc(O)c(O)c1`: the max activation was -0.838% (inactive).
On the same count and under the same terms, as for `CC(=O)Oc1c(C)c(C)c2c(c1C)CC[C@@](C)(CCC[C@H](C)CCC[C@H](C)CCCC(C)C)O2`, the figure is -0.642% (inactive) and -1.19% (inactive); as for `CC(C)[N+](C)(CCOC(=O)C1c2ccccc2Oc2ccccc21)C(C)C`, 0.826% (inactive).

A further assay concerns the target Nuclear receptor subfamily 1 group I member 2 (Homo sapiens) (UniProt O75469). Briefly: CYP3A4 induction through human pregnane X receptor (PXR) by small molecules, qHTS assay (AID 1346984). Note: nearly all actives have a fitted effect of over 40% in size. To be noted: DPX-2 HepG2 PXR, CYP3A4-luciferin luminescence, 24 h; series mostly up to 46.1 µM. An outline of the steps: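 Human PXR activation is tracked via CYP3A4 promoter-luciferase in DPX-2 (HepG2) cells. Compounds treat cells for 24hr at 37C, and luminescence is read after One-Glo.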
A general note: In qHTS, concentration-response curves come from the screen itself.
Turning to `CNC[C@H](O)c1ccc(O)c(O)c1`, the Potency result is “inactive”.
In the case of `FC(F)(F)C(Cl)Br` (configuration not stated), the Potency entry was “inactive”.
With `CCCCCCCC/C=C\CCCCCCCC(=O)O`, the Potency entry was “inactive”.
As for `CCC(Cc1c(I)cc(I)c(N)c1I)C(=O)O` (configuration not stated), the Potency result was “inactive”.
As for `C[C@]12C=CC(=O)C=C1CC[C@H]1[C@@H]3C[C@@H](O)[C@](O)(C(=O)CO)[C@@]3(C)C[C@H](O)[C@@]12F`, the Potency result is “inactive”.
On the same count and under the same terms, as for `C/C=C/C(=O)N(CC)c1ccccc1C`, the entry is “inactive”; as for `NC[C@H](O)c1ccc(O)c(O)c1`, “inactive”; as for `CC(=O)Oc1c(C)c(C)c2c(c1C)CC[C@@](C)(CCC[C@H](C)CCC[C@H](C)CCCC(C)C)O2`, “inactive”.
Take `CC(C)[N+](C)(CCOC(=O)C1c2ccccc2Oc2ccccc21)C(C)C`: the Potency entry is “inactive”.

A further assay has the same target. The experiment in a line: Human pregnane X receptor (PXR) activation by small molecules, qHTS assay (AID 1346985). Note: nearly all actives have a fitted effect of over 40% in size. Note: potency is the fitted concentration of half-maximal effect. The settings on record: DPX-2 HepG2 CYP3A4-luciferase, 24 h; series mostly up to 38.3 µM. In short, it runs like this:
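DPX-2 cells (HepG2 co-transfected with a PXR response element and a CYP3A4-promoter luciferase construct) were seeded at 2,000 per well, rested 5 hr at 37C, then exposed to DMSO-dissolved compounds for 24 hr. Activation was read as luciferase luminescence.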
As for `CNC[C@H](O)c1ccc(O)c(O)c1`, the Potency result was “inactive”.
On the same count and under the same terms, as for `FC(F)(F)C(Cl)Br` (configuration not stated), the entry is “inactive”; as for `CCCCCCCC/C=C\CCCCCCCC(=O)O`, “inactive”; as for `CC1(C)O[C@@H]2C[C@H]3[C@@H]4C[C@H](F)C5=CC(=O)C=C[C@]5(C)[C@@]4(F)[C@@H](O)C[C@]3(C)[C@]2(C(=O)CO)O1`, 15.8 µM (active).
On the same count and under the same terms, as for `CCC(Cc1c(I)cc(I)c(N)c1I)C(=O)O` (configuration not stated), the entry is “inactive”; as for `C[C@]12C=CC(=O)C=C1CC[C@H]1[C@@H]3C[C@@H](O)[C@](O)(C(=O)CO)[C@@]3(C)C[C@H](O)[C@@]12F`, “inactive”; as for `NC[C@H](O)c1ccc(O)c(O)c1`, “inactive”.
Still for that read-out and setting: as for `CC(=O)Oc1c(C)c(C)c2c(c1C)CC[C@@](C)(CCC[C@H](C)CCC[C@H](C)CCCC(C)C)O2`, the entry is “inactive”; as for `CC(C)[N+](C)(CCOC(=O)C1c2ccccc2Oc2ccccc21)C(C)C`, “inactive”.

A further assay addresses Cytochrome P450 2D6 (Homo sapiens) (UniProt P10635). Briefly: Cytochrome P450 Family 2 Subfamily D Member 6 (CYP2D6) small molecule antagonists: luciferase reporter qHTS assay (AID 1671196). Note: nearly all actives have a fitted effect of over 50% in size. Note: potency is the fitted concentration of half-maximal effect. The settings on record: P450-Glo CYP2D6 enzyme assay, luciferin luminescence, 1 h; series mostly up to 115 µM. In short, it runs like this:
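Quantitative HTS of Tox21 chemicals against CYP2D6 using a luminescent proluciferin substrate. After NADPH addition, 1 h room-temperature reaction; luminescence recorded 20 min post detection reagent.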
Background: In a reporter assay the amount or activity of a reporter protein is the signal.
Turning to `c1ccc2c(c1)[nH]c1ccccc12`, the Potency was 39.2 µM (active) and inactive.
Same read-out and setting: as for `Cc1ccc2c(c1)C(=O)OC2=O`, the entry is “inactive and 6.33 µM (active)”; as for `FC(F)(F)C(Cl)Br` (configuration not stated), “inactive”; as for `COCCOCCOCCO`, “inactive”.
Regarding `CCCCCCCC/C=C\CCCCCCCC(=O)O`, the Potency result is “inactive”.
For the molecule `C=CCOC(=O)C(=C)C`, the Potency entry is “inactive”.
In the case of `C=CN1CCCC1=O`, the Potency entry was “inactive”.
Turning to `CC1=CC(C)(C)Nc2ccccc21`, the Potency entry was “inactive”.
As for `CCCCCCCCCCCCCO`, the Potency result is “inactive”.
Still for that read-out and setting: in the case of `CCCN1C=CN(C)C1` it was “inactive”; in that of `CC1(C)O[C@@H]2C[C@H]3[C@@H]4C[C@H](F)C5=CC(=O)C=C[C@]5(C)[C@@]4(F)[C@@H](O)C[C@]3(C)[C@]2(C(=O)CO)O1`, “inactive”.
Turning to `c1ccc2ncccc2c1`, the Potency result was “inactive”.
Take `CCC(Cc1c(I)cc(I)c(N)c1I)C(=O)O` (configuration not stated): the Potency entry was “inactive”.
Same read-out and setting: in the case of `OCCNCCO` it was “inactive”; in that of `C1COCCN1`, “inactive”.
Same read-out and setting: in the case of `CC(=O)Nc1ccc2c(c1)Cc1cc(NC(C)=O)ccc1-2` it was “inactive”; in that of `C[C@]12C=CC(=O)C=C1CC[C@H]1[C@@H]3C[C@@H](O)[C@](O)(C(=O)CO)[C@@]3(C)C[C@H](O)[C@@]12F`, “inactive”.
The same measure, in the same setting: in the case of `Cc1ccc(C(C)(C)C)cc1` it was “inactive”; in that of `C/C=C/C(=O)N(CC)c1ccccc1C`, “inactive”; in that of `Brc1nc2ccccc2s1`, “inactive”.
With `[Na+]`, the Potency result was “inactive”.
On to `CCO[Si](CCCNC(N)=O)(OCC)OCC`, for which the Potency entry is “inactive”.
`Cc1cccc(Nc2ccccc2C(=O)O)c1C`: the Potency result was “inactive”.
Take `NC[C@H](O)c1ccc(O)c(O)c1`: the Potency result was “inactive”.
`O=[Se](O)O`: the Potency entry is “inactive”.
As to `NCCOCCO`, the Potency result is “inactive”.
Turning to `C=CC(=O)OCCCC`, the Potency result is “inactive”.
With `CC(=O)Oc1c(C)c(C)c2c(c1C)CC[C@@](C)(CCC[C@H](C)CCC[C@H](C)CCCC(C)C)O2`, the Potency result was “inactive”.
On to `c1ccc2c(c1)ccc1cc3c(ccc4ccccc43)cc12`, for which the Potency result is “inactive”.
On to `Nc1ccc(O)c(N)c1`, for which the Potency is 35.3 µM (active) and 31.7 µM (active).
`CCCCCCCCCCCCO`: the Potency entry was “inactive”.
Still for that read-out and setting: in the case of `CC(C)[N+](C)(CCOC(=O)C1c2ccccc2Oc2ccccc21)C(C)C` it was 100 nM (active) and 195 nM (active); in that of `C=CCCCCCCCCCC`, “inactive”.
For `C[N+](C)(C)CCO`, the Potency entry was “inactive”.
